Laboratory results from PubChem BioAssay AID435019 (Southern Research Specialized Biocontainment Screening …, 2010).
The campaign covered roughly 2,300 compounds. About 1,200 (52%) were called active. The set was probably picked from earlier hits. The list shows a part of the results. Results with a measured potency or affinity are listed apart. Values without a mark were called inactive. The rule behind the calls is not given here.

Assay: mammalian cell cytotoxicity, dose response, cytotoxicity control for M. tuberculosis inhibitor project (AID 435019);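 note: 0% = background wells and 100% = vehicle-treated cells; lower values mean fewer viable cells so more cytotoxicity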
Settings: cytotoxicity counter-screen; series mostly up to 40 µM; viability: at the top concentration

Row | SMILES | viability
1 | CCOC(=O)COc1ccc2c(c1)C(=O)CC(C)(c1cccnc1)O2 (centres undefined) | 102%
2 | Nc1ccc2oc(-c3cccs3)nc2c1 | 95.4%
3 | CCOC(=O)c1ccc(N=C(CC)c2c(O)n(C)c(=O)n(C)c2=O)cc1 | 90.3%
4 | C=CCc1cc(C)ccc1OCCCC(C(=O)OCC)C(=O)OCC | 97.1%
5 | COc1cc(C)ccc1OCCOc1c(C)cc(Cl)cc1Cl | 86.2%
6 | C[Se]C[C@@H](N)C(=O)O | 101%
7 | Cc1nc2sccn2c1-c1nc(-c2cc3ccccc3o2)cs1 | 86.8%
8 | Cc1ccc(NC(=O)COC(=O)CCc2c[nH]c3ccccc23)cc1[N+](=O)[O-] | 92.4%
9 | C[C@@H]1CN([C@H](C)CO)C(=O)c2cc(NC(=O)Nc3ccc(C(F)(F)F)cc3)ccc2O[C@H]1CN(C)S(=O)(=O)c1cccs1 | 91.9%
10 | CCOC(=O)CSc1cc(=O)n(C)c2cc(Cl)ccc12 | 96.9%
11 | O=C(CSc1nc2ccccc2[nH]1)N1c2ccccc2Sc2ccccc21 | 81.8%
12 | O=c1cc(O)c2sc3nc(-c4cccnc4)cc(C(F)(F)F)c3c2[nH]1 | 92.6%
13 | CC(C)c1ccc(-c2nn(-c3ccccc3)cc2C(=O)NCC2CCCO2)cc1 (centres undefined) | 86.4%
14 | COc1ccc(-c2cn3cc([N+](=O)[O-])ccc3n2)cc1OC | 96.1%
15 | C=CCOc1ccc(/C=N/O)cc1Cl | 84.8%
16 | O=C(Nc1cccc(Cl)c1)N1CCN(C/C=C/c2ccccc2)CC1 | 84.9%
17 | Cc1ccc(/C=C/S(=O)(=O)NCC(=O)OCC(=O)Nc2c(F)cccc2F)cc1 | 91.2%
18 | CC1(C)c2cc(Cl)ccc2-n2c1cc(O)c(-c1ccccc1)c2=O | 88.4%
19 | O=c1[nH]c(CSc2cccc[n+]2[O-])nc2ccccc12 | 93.4%
20 | O=C(OCc1ccccc1)/C(=C(\O)c1ccccc1Br)c1ccc(-c2ccccc2)cn1 | 89.2%
21 | CCCc1cc(=O)[nH]c(SCC(=O)N2CCCC2=O)n1 | 95.3%
22 | Cc1nc2ccc(OC(=O)c3ccccc3)cc2s1 | 86.3%
23 | Clc1ccc(-c2ccc(C=Nc3ccc(N4CCOCC4)cc3)o2)c(Cl)c1 | 95.9%
24 | O=C(CSc1nc2ccccc2nc1N1CCOCC1)N1CCN(c2ccccc2)CC1 | 89.7%
25 | CC(C)OC(=O)CSc1nc2ccccc2s1 | 95.2%
26 | C1=C(c2c[nH]c3ccccc23)CCNC1 | 88.5%
27 | COc1ccc(N2CN=C3SCC(=O)N3C2)cc1 | 99.6%

Row | SMILES | viability
28 | CCn1nnc(-c2ccc(N)cc2)n1 | 94.1%
29 | Nc1ccc(CCc2ccc(N)cc2)cc1 | 93.5%
30 | Cc1cc2cc(CNC(=O)NC3CCCCC3)ccc2[nH]1 | 89%
31 | O=C(/C=C/c1ncc(C(F)(F)F)cc1Cl)OCc1ccccc1 | 100%
32 | Cc1ccc(NC(=O)COc2ccc(-n3ccnc3)cc2)cc1Cl | 98%
33 | Cc1ccc(-c2nnc(NCc3nc4ccccc4[nH]3)c3ccccc23)cc1S(=O)(=O)N1CCCCC1 | 81.5%
34 | CCNCC(=O)N1c2ccccc2CCc2ccc(NC(=O)OC(C)C)cc21 | 82.4%
35 | COC(=O)c1c(NC(=O)C(=O)N2CCCC2)sc2c1CC(C)(C)OC2 | 89.7%
36 | CCc1c(C)sc(NC(=S)N2CCN(CC)CC2)c1C(=O)OC | 83.2%
37 | Cc1ccc(N=Nc2c(C)[nH]n(C(N)=S)c2=O)cc1 | 83.6%
38 | O=C1NCCC/C1=N\Nc1ccc(Br)cc1 | 94.1%
39 | COC(=O)CNC(=O)CSc1nc2sc(-c3ccccc3)cc2c(=O)n1-c1ccccc1 | 90.4%
40 | Cc1ccc(NC(=O)c2sccc2-n2cccc2)c(C)c1 | 93.2%
41 | CCCCCCCCCCOC(=O)Cn1c(COc2ccc(Cl)cc2)[n+](C)c2ccccc21 | 93.5%
42 | Nc1nonc1C(=O)NCCNCc1c(OCc2ccccc2F)ccc2ccccc12 | 94%
43 | Cn1ccnc1C(O)c1cc(C(C)(C)C)c(O)c(C(C)(C)C)c1 (centres undefined) | 89%
44 | C(=N\Nc1nc(-c2ccccc2)cs1)/c1ccncc1 | 88.6%
45 | Cc1cccc(NC(=O)CCSc2nnc(Cc3ccccc3)o2)c1 | 99.5%
46 | COC(=O)c1cccc(OC(N)=O)c1 | 97.2%
47 | c1ccc(Cn2c3ccccc3c3nnc(SCCN4CCCCC4)nc32)cc1 | 88.8%
48 | CC(=O)c1c(C)n(C)c2ccc(OC(=O)c3ccc([N+](=O)[O-])cc3)cc12 | 93.6%
49 | COC(=O)CSc1ncnc2c1cnn2-c1ccc(C)cc1C | 97.7%
50 | CCc1n[nH]c(=S)n1/N=C/c1ccc(-c2ccc(Br)cc2)o1 | 85.9%
51 | NC(=S)N/N=C/c1ccc(-c2ccccc2)o1 | 95.2%
52 | CCOC(=O)c1ccc(-c2c(-c3ccc4c(c3)OCO4)noc2C)cc1F | 85.7%
53 | Cc1onc(-c2ccccc2Cl)c1C(=O)Oc1cccc2cccnc12 | 84.4%
54 | O=c1c(C=Nc2ccc(Oc3ccccc3)cc2)c[nH]n1-c1cccc(Cl)n1 | 94.6%
